This passage reports inhibition results from PubChem BioAssay AID2718 (Broad Institute, 2010).

The campaign covered roughly 320,000 compounds. About 480 (0.15%) were called active. Another 1% or so got no clear call; they are omitted. No stated cut-off is given here; in the data, active means inhibition above about 26% (passing the limit was not always enough); inconclusive means no clear call, values can overlap the other calls. Many of the other results were omitted from the sample, so actives are more common in it than they were.

Chain of Histone deacetylase 3 (Homo sapiens) (O15379 whole entry, looked up): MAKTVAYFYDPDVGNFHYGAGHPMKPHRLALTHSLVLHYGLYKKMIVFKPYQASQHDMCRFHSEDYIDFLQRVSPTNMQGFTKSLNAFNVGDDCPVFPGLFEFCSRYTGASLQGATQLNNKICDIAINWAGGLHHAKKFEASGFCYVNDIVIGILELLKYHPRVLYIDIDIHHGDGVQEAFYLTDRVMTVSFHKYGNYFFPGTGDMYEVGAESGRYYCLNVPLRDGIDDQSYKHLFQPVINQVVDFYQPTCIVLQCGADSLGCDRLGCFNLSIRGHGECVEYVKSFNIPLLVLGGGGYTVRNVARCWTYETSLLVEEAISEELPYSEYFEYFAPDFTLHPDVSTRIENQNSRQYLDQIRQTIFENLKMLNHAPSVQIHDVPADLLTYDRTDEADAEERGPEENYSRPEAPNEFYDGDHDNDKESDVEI

This experiment addresses Histone deacetylase 3 (Homo sapiens) (UniProt O15379). As to the kind of experiment: inhibition of human HDAC3 enzyme activity – biochemical, fluorescence, cell-free homogeneous, primary screen (AID 2718). Conditions: recombinant HDAC3, fluorogenic peptide/trypsin coupled, at 8.3 µM, stronger effect = higher value.
What is called inhibition is the drop in the measured response relative to a control, in per cent. As to `CCN(C[C@H]1N[C@@](CC)(C(=O)OC)[C@H]2C(=O)N(Cc3ccccc3)C(=O)[C@@H]12)S(=O)(=O)c1ccc(C(F)(F)F)cc1`, the inhibition is 4.73% (inactive).

As for `O=C(NCc1ccc2c(c1)OCO2)c1c(-c2ccsc2)sc2ccccc12`, the inhibition was 4.88% (inactive).

With `COC(=O)c1nc(NC(=O)c2ccc(Cl)cc2)n[nH]1`, the inhibition was 7.09% (inactive).

Consider `CN(c1ccccc1)S(=O)(=O)c1cc(C(=O)N2CCN(c3ncccn3)CC2)ccc1Cl`, for which the inhibition was 5.51% (inactive).

On to `C#CCOCCOCCOCCNc1nc(N2CCN(C(=O)CCCCCCCCCCNC(=O)[C@H](CCCCN)n3cc(C)nn3)CC2)nc(N2CCN(C(=O)CCCCCCCCCCNC(=O)[C@H](CO)n3cc(CCCSC)nn3)CC2)n1`, for which the inhibition was 17.4% (inactive).

Take `Cc1cc2c(cc1C)N(C(=O)CN1C(=O)c3ccccc3C1=O)C(C)(C)c1ssc(=S)c1-2`: the inhibition is -10.7% (inactive).

As to `COc1cccc(N2CC(NS(=O)(=O)c3cccs3)CC2=O)c1` (centres undefined), the inhibition is -2.66% (inactive).

Turning to `CCNC(=S)N(CCN(CC)CC)Cc1cc2cc3c(cc2[nH]c1=O)OCCO3`, the inhibition was -18.5% (inactive).

Consider `CCCC1CCC(=NNC(=S)NCCc2ccccc2)CC1` (centres undefined), for which the inhibition was -4.85% (inactive).

As to `CCCCOc1ccc(N(CC(=O)NCC2CCCO2)C(=O)CCC(=O)Nc2cc(C)ccn2)cc1` (centres undefined), the inhibition was 1.38% (inactive).

Turning to `O=C(N=C1SC2CS(=O)(=O)CC2N1c1ccccc1)c1ccccc1` (centres undefined), the inhibition is 3.67% (inactive).

Regarding `CCOc1ccc(NS(=O)(=O)c2cc(C)c(C)cc2C)cc1`, the inhibition is 2.58% (inactive).

Consider `COc1cc(CNC2CCCC2)c(Br)cc1OCc1ccccc1`, for which the inhibition is 3.98% (inactive).

`Cc1ccc(S(=O)(=O)N2CCN(C(=O)CN3C(=O)NC(C)(c4ccc(Cl)cc4)C3=O)CC2)c(C)c1` (centres undefined): the inhibition was -0.669% (inactive).

In the case of `CCOC(=O)C1CCN(CCC(=O)Nc2cccc(C)c2)CC1`, the inhibition is 1.84% (inactive).

In the case of `Cn1c(N)c(C(=O)COC(=O)c2ccc3ccccc3c2)c(=O)n(C)c1=O`, the inhibition was -3.95% (inactive).

Take `Cc1ccc(C(=O)NNC(=O)CSc2nnc3ccccn23)cc1`: the inhibition was -19.4% (inactive).

Turning to `COc1cc(CN2CCC(C(N)=O)CC2)ccc1OCc1ccccc1`, the inhibition was -3.96% (inactive).

As to `CCOC(=O)Cn1c(-c2cccnc2Cl)nc2ccccc21`, the inhibition was 2.13% (inactive).

With `C[C@H]1CN([C@@H](C)CO)C(=O)Cc2cc(NS(C)(=O)=O)ccc2O[C@@H]1CN(C)CC1CC1`, the inhibition is -7.37% (inactive).

For the molecule `O=C(COC(=O)c1cccnc1Cl)NC12CC3CC(CC(C3)C1)C2`, the inhibition was -0.423% (inactive).

`O=C(Nc1cc(S(=O)(=O)N2CCCCC2)ccc1Cl)C1COc2ccccc2O1` (centres undefined): the inhibition is -0.0794% (inactive).

As for `CC(C)n1cnc2c(NCc3ccccc3)cc(N[C@@H](CO)Cc3ccccc3)cc21`, the inhibition was 11.4% (inactive).

`COc1ccc2nc3n(c(=O)c2c1)-c1cc(C)ccc1C(=O)NC3Cc1ccc(O)cc1` (centres undefined): the inhibition was 4.49% (inactive).

Regarding `COc1cccc(NC(=O)C2C(c3ccccc3)C2(Cl)Cl)c1` (centres undefined), the inhibition was 10.8% (inactive).

In the case of `CCN(C(=O)CSc1nnnn1-c1ccc(OC)cc1)C1CCS(=O)(=O)C1` (centres undefined), the inhibition was -1.21% (inactive).

Regarding `CC1(C)CC[C@@]2(C(=O)O)C(C1)C1=CCC3[C@@]4(C)CC[C@H](O)C(C)(C)C4CC[C@@]3(C)[C@]1(C)C[C@H]2O` (some centres undefined), the inhibition is -0.0116% (inactive).

Turning to `COc1cc(OC)cc(-c2cc3ccc(F)cc3cn2)c1`, the inhibition was 5.76% (inactive).

For the molecule `Clc1cccc(Cl)c1Cn1nnc(-c2cccs2)n1`, the inhibition is -9.16% (inactive).

As to `O=C(C1=C[C@H](C2CC2)C[C@H](OCc2ccc(CO)cc2)O1)N1CCN(Cc2ccccc2)CC1`, the inhibition is -8.37% (inactive).

Consider `O=C(Nc1ncccc1O)c1ccc(S(=O)(=O)N2CCCC2)cc1`, for which the inhibition was 72.1% (active).

Turning to `CSc1ncccc1C(=O)NCC(c1ccco1)N1CCCCC1` (centres undefined), the inhibition was -0.371% (inactive).

In the case of `O=C(CCNC(=O)c1ccc(Br)cc1)NCC(c1ccco1)N1CCCCC1` (centres undefined), the inhibition is 2.98% (inactive).

As for `CCCCCCCCCCOC(=O)Cn1c(COc2cccc(OC)c2)[n+](C)c2ccccc21`, the inhibition is 17.1% (inactive).

For the molecule `C=CCC[C@@H](Cc1ccc(F)cc1)C(=O)OC[C@H](Cc1c[nH]c2ccccc12)NC(=O)[C@@H](CC=C)CC(=O)N(CCO)Cc1ccccc1`, the inhibition was 41.9% (active).

On to `COc1cc(NC(=O)CN2C(=O)NC(C)(c3ccc(OC(F)F)cc3)C2=O)cc(OC)c1OC` (centres undefined), for which the inhibition was 5.68% (inactive).

Take `CCCCN(C(=O)C1CCC1)c1c(N)n(Cc2ccccc2)c(=O)[nH]c1=O`: the inhibition is -3.39% (inactive).

In the case of `Cc1[nH]c2ccccc2c1SCC(=O)Nc1nccs1`, the inhibition is -0.0176% (inactive).

As to `CCC(=O)c1ccc(OCC(=O)Nc2ccc(N3CCCCC3)cc2)cc1`, the inhibition was -1.33% (inactive).

Regarding `C[C@H]1COC(=O)[C@H](CC(=O)OC(C)(C)C)C/C=C\C[C@@H](CC(=O)N[C@H](CO)Cc2ccccc2)C(=O)N1`, the inhibition is -4.05% (inactive).

In the case of `CC(C)(C)NC(=O)NC(=O)COC(=O)C1c2ccccc2Oc2ccccc21`, the inhibition was -4.96% (inactive).

As to `O=C(OCC(=O)N1CCCCCC1)c1ccc(Br)c(S(=O)(=O)N2CCOCC2)c1`, the inhibition is -0.213% (inactive).

In the case of `CCCCn1c(N)c(N(CCOC)C(=O)COc2c(C)cccc2C)c(=O)[nH]c1=O`, the inhibition was -1.76% (inactive).

Take `O=C(COC(=O)CCCNC(=O)c1ccc(Cl)cc1)Nc1cc(Cl)ccc1Cl`: the inhibition was -2.2% (inactive).

In the case of `Cc1ccc(/C=N/NC(=O)C(NC(=O)c2ccccc2)c2n[nH]c(=O)c3ccccc23)cc1` (centres undefined), the inhibition is 15% (inactive).

Turning to `CC(=O)c1nn(-c2ccc(C)cc2)cc1C(=O)c1cccc(Br)c1`, the inhibition is 7.63% (inactive).

In the case of `COCCNC(=O)CCCN1C(=O)c2ccccc2Sc2ncccc21`, the inhibition was 2.45% (inactive).

With `CCOc1ccc(N2C(=O)CC(N(O)c3ccccc3)C2=O)cc1` (centres undefined), the inhibition is -2.22% (inactive).

Consider `N=c1c2c3c(sc2ncn1N)CCCC3`, for which the inhibition was 9.19% (inactive).
